# Rows were chosen to be rich in hits. Some 20% of all compounds tested hit in one or more screens of this group.
# CHX counter: Cycloheximide Counterscreen for Small Molecule Inhibitors of Shiga Toxin; cell reporter, cycloheximide protein synthesis inhibition counterscreen; max response, %; hit rate 12% among 300,000; in the data active = max response mostly above about 13%, no sharp cut-off; inactive = mostly below about 14%; note: read at 38.3 µM for the half of the compounds with a filed dose
# HCMV inh: qHTS Assay for inhibitors of the human cytomegalovirus (HCMV). activity change, negative = inhibition, % at 57.5 µM. AID 1259415, 2018. HFF cells, HCMV-luciferase reporter, 72 h; stronger effect = lower value. hit rate 4.5% among 410,000; in the data active = activity change below about -60%; inconclusive = no clear call, values can overlap the other calls; inactive = above about -39%
#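 Steps: HFFs plated, 16 h 37C; compounds added; HCMV-luciferase added to MOI 1 PFU/cell; 72 h 37C; OneGlo reagent, 5 min room temperature; luminescence read, normalized to controls.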
# Shiga toxin inh: A qHTS for Small Molecule Inhibitors of Shiga Toxin; Vero cells, Shiga toxin protein synthesis inhibition reporter; inhibition, % at 38.7 µM; hit rate 9.2% among 290,000; AID 2315, 2010; in the data active = inhibition mostly above about 28%, no sharp cut-off; inactive = mostly below about 43%
# Pf growth 48h: Primary qHTS for delayed death inhibitors of the malarial parasite plastid, 48 hour incubation; P. falciparum luciferase growth in erythrocytes, 48 h; Potency, µM (highest dose often 28.7 µM), usual class: inhibitors; hit rate 5.9% among 310,000
#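 Luminescence readout; reporter = integrated firefly luciferase in P. falciparum. RBC culture at 2% hematocrit, 0.1% parasitemia final, 37 C/5% CO2; decreased signal taken as growth inhibition.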
# Pf growth 96h: Primary qHTS for delayed death inhibitors of the malarial parasite plastid, 96 hour incubation. hit rate 6.9% among 320,000. P. falciparum luciferase reporter growth, 96 h. AID 504834, 2011. Potency, µM (doses to about 28.7 µM), actives largely listed as inhibitors
#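 Luminescence readout: decreased luciferase signal marks inhibited growth of reporter-expressing P. falciparum in infected red cells (2% hematocrit, 0.05% parasitemia final), exposed to compound two generations (96 h, 37 C, 5% CO2).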
# A number is an active result; i = inactive; ? = inconclusive; nt = not tested or not shown; + = active, no number. Unless noted, calls come from the whole dose curve; as a rule, active = well fitted inhibition curve with a large enough effect; inconclusive = small, poorly fitted or top-dose-only effect, or another doubt; inactive = no such curve, though single readings can be large or run the other way.
SMILES,CHX counter,HCMV inh,Shiga toxin inh,Pf growth 48h,Pf growth 96h
CSC(=S)NCc1cccnc1,i,-81.9,i,?,i
Cc1ccc(F)cc1NC(=O)CCc1c(C)nn(-c2ccc(N3CCCC3)nn2)c1C,nt,i,nt,nt,nt
COc1ccc2nc(/C=N/NC(=O)[C@H](C)NC(=O)OC(C)(C)C)ccc2c1,16,nt,+,i,i
CN(c1ccc(C(=O)N2CCN(Cc3ccccc3)CC2)cc1)S(=O)(=O)c1ccc(Cl)cc1,i,-63,i,?,i
CC(=O)c1ccc(Oc2cc(C)nc(N3CCOCC3)n2)cc1,13,i,i,i,i
CC(=O)Nc1ccc(NC(=O)N2CCOCC2)cc1,nt,i,nt,nt,nt
O=C1NC2(CCCCC2)C(=O)N1Cc1cccc(C(F)(F)F)c1,i,-103,i,i,?
COc1ccc2[nH]c(=O)c(COC(=O)c3cccs3)cc2c1,i,i,i,i,i
CC(C)(C)NC(=O)CSc1nc2ccc(Nc3nc(N4CCOCC4)nc(N4CCOCC4)n3)cc2s1,i,-66,i,7.4µM,?
COc1ccc(NS(=O)(=O)c2cc(NC(=O)/C=C/c3cc(OC)ccc3OC)ccc2N2CCCCC2)cc1,i,i,i,4.15µM,2.62µM
CCCCOc1ccc(CSCCN=C(N)N)cc1,31,-62,42,?,i
Oc1ccc(Cl)cc1-c1cc(-c2ccccc2)n[nH]1,18,i,i,7.4µM,i
CN(C)c1ccc(C(=O)/C=C/c2ccc(Br)cc2)cc1,23,i,58,i,i
COc1ccc(Cc2nnc(NC(=O)c3ccc(OC)c(OC)c3)s2)cc1,i,i,i,i,?
Cc1cc(C)cc(OC(C)C(=O)Nc2nonc2-c2ccc(Br)cc2)c1 (stereo not given),nt,-62.0,nt,nt,nt
Cc1ccc(-c2noc(-c3cc4ccccc4oc3=O)n2)cc1,24.7,i,i,i,i
O=C1C(n2ccc3ccccc32)c2ccccc2N1Cc1ccc(C(F)(F)F)cc1 (stereo not given),nt,i,nt,nt,nt
CCCN1Cc2cccc(C(=O)NC(CC(=O)OCC)c3ccc(OC(C)C)cc3)c2C1=O (stereo not given),i,?,i,13µM,i
CCCCC(=O)Nc1ccc(NC(=O)c2cnccn2)cn1,25,i,i,i,i
C=CCC[C@@H](Cc1ccc(F)cc1)C(=O)OC[C@@H](NC(=O)[C@H](CC=C)CC(=O)N(CCO)Cc1ccccc1)c1ccccc1,nt,i,nt,nt,nt
COC(=O)C1=NN(C(C)(C)CC(C)=O)C2C(=O)N(C3CCCCC3)C(=O)C12 (stereo not given),i,i,i,i,i
CS(=O)(=O)c1ncc(Cl)c(C(=O)Nc2ccc3ccccc3c2)n1,i,-98,i,i,i
Nc1[nH]n(-c2ccccc2)c(=O)c1N=Nc1ccccc1,61.0,i,60.8,i,i
Cc1cc(Nc2ccc(F)cc2)nc(-n2nc(C)cc2C)n1,nt,-83,nt,nt,nt
Cc1ccc(CNC(=O)COC(=O)c2nc(-c3ccccc3)oc2C)cc1,nt,i,nt,i,i
SMILES,CHX counter,HCMV inh,Shiga toxin inh,Pf growth 48h,Pf growth 96h
Cc1c(C(C)C)c(=O)n(-c2ccc(S(=O)(=O)NCc3ccccc3)cc2)n1C,i,-85.2,i,i,?
CC1CCCN(c2ncnc3c2cnn3-c2ccc(Cl)cc2)C1 (stereo not given),62,-98,60,i,i
CCOC(=O)CN1N=C(/C=C/c2ccc(OCC)cc2)CCC1=O,30,i,i,i,?
O=C(NCc1ccccc1)c1ccc(Br)cc1,i,i,i,i,?
c1ccc(C(Cc2nc(-c3cccnc3)no2)c2ccccc2)cc1,i,i,i,?,?
C/C(=N\NC(=S)Nc1ccccc1C)C1Cc2ccccc2C(=O)O1 (stereo not given),40.5,i,i,?,i
CCCN(CCC)C1=CC(=[N+]2CCCC2)CC(C)(C)C1,i,-101.5,i,1.47µM,0.329µM
CC1=C(C(=O)NC2CCCc3c2cnn3-c2cccc(C)c2C)OCCO1 (stereo not given),i,-79,i,?,i
CCC1=C[C@@H]2CN(C1)Cc1c([nH]c3ccccc13)[C@@](C(=O)OC)(c1cc3c(cc1OC)N(C)[C@H]1[C@@](O)(C(=O)OC)[C@H](OC(C)=O)[C@]4(CC)C=CCN5CC[C@]31[C@@H]54)C2,i,nt,i,nt,nt
COc1cccc(C(=O)COc2ccc(NC(=O)c3ccccc3)cc2)c1,16,i,i,i,?
C[C@]12C(=O)N(c3ccc(F)cc3)C(=O)N1[C@@H]1c3ccccc3OC[C@@H]1[C@H]2c1ccccc1,i,i,i,i,?
CCOC(=O)c1c(C)n(-c2ccccc2)c2ccc(O)c(CN(C)C)c12,i,?,i,?,i
COc1cc2cc(C(=O)N(C)C3CCS(=O)(=O)C3)[nH]c2cc1OC (stereo not given),i,i,i,i,i
O=C(Nc1cccc(C(=O)OCc2cc(=O)n3c4c(sc3n2)CCCC4)c1)c1ccccc1,nt,i,nt,nt,nt
CC(=O)Nc1ccc(C)cc1-c1nc2ccccc2n(CC(=O)c2ccc(Cl)cc2)c1=O,nt,i,nt,nt,nt
Cc1cccc(OCC(=O)Nc2ccc(S(=O)(=O)N(Cc3ccccc3)c3ccccc3)cc2)c1,nt,i,nt,nt,nt
Clc1ccc(SCCCCn2ccnc2)cc1,i,i,i,?,?
CC(=O)n1cc([C@H]2C=C(C(=O)N3CCN(Cc4ccccc4)CC3)O[C@@H](OCc3ccc(CO)cc3)C2)c2ccccc21,i,i,i,?,2.9µM
C/C(CC(=O)Nc1ccccc1Br)=N\NC(=O)C(=O)N1CCCC1,i,i,i,i,10µM
CCOCCCNC(=O)C1CCCN(Cc2nc(-c3ccc(CC)cc3)oc2C)C1 (stereo not given),nt,i,nt,nt,nt
CCOC(=O)C1CCCN(C(=O)c2cccc(S(=O)(=O)N(C)c3ccc(OC)cc3)c2)C1 (stereo not given),nt,i,nt,?,i
CC1CCN(S(=O)(=O)c2ccc(C(=O)NCc3cccnc3)cc2)CC1,i,i,i,i,i
Cc1cc(C)c2nc(N3CCC(C(=O)N4CCN(c5ncccn5)CC4)CC3)sc2c1,i,i,i,nt,i
COc1ccc(CC(=O)Nc2ccc(OC)nc2)cc1,i,i,i,i,i
CCOC(=O)C1(C)CCCN(C(=O)c2ccc3ccccc3c2)C1 (stereo not given),nt,i,nt,nt,nt
SMILES,CHX counter,HCMV inh,Shiga toxin inh,Pf growth 48h,Pf growth 96h
CCOc1cc(C(=O)NCCC(=O)N2CCC3(CC2)NCCc2[nH]cnc23)cc(OCC)c1OCC,i,i,i,i,i
CCOc1cc(-c2sc(Nc3ccc(CC)cc3)n[n+]2-c2ccccc2)ccc1OC,nt,i,nt,10.4µM,?
CCC(=O)NCCNc1ccc([N+](=O)[O-])cn1,i,nt,i,i,?
CCOC(=O)NC(=S)Nc1ccc(C(C)(C)C)cc1Br,22,i,i,?,?
Cn1nnnc1SCc1nnc(-c2ccc(F)cc2)o1,22,i,39,i,nt
CC(=O)c1ccc(OCc2cc(C(=O)N(C)Cc3nc4c(C)cccc4[nH]3)no2)cc1,i,i,i,?,i
CCN(CC)S(=O)(=O)c1ccc(NN=C2CCN(C)CC2)c([N+](=O)[O-])c1,i,i,i,i,?
COc1ccccc1-n1cc(-c2ccc(C)cc2)[nH]c1=S,23,?,32,?,i
O=C(CSCc1ccccc1Cl)NCCSc1ccccn1,21,i,i,i,i

# Screens from PubChem BioAssay.
